We go through 14 compounds from PubChem BioAssay (Tox21).

Test [1] can be described thus: qHTS assay to identify small molecule antagonists of the glucocorticoid receptor (GR) signaling pathway - cell viability counter screen (AID 720693). Note: nearly all actives have a fitted effect of over 55% in size.
A short description of test [2]: qHTS assay for identifying genotoxic compounds that show differential cytotoxicity against isogenic chicken DT40 cell lines with known DNA damage response pathways - wild type cell line (AID 743012). Note: nearly all actives have a fitted effect of over 60% in size. Note: potency is the fitted concentration of half-maximal effect. In short, it runs like this: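 First, wild type DT40 cells were plated at 300 per well and equilibrated about 0.5 h at 37 C/5% CO2. Next, compounds in DMSO were added and exposure lasted 40 h. Finally, CellTiter-Glo was added for 30 min at room temperature and luminescence recorded.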
In general terms: Quantitative high-throughput screening tests each substance at several concentrations.

Test [3] is described as follows: qHTS assay for identifying genotoxic compounds that show differential cytotoxicity against isogenic chicken DT40 cell lines with known DNA damage response pathways - Rev3 mutant cell line (AID 743014). Note: nearly all actives have a fitted effect of over 55% in size. Note: potency is the fitted concentration of half-maximal effect.
The nature of test [4]: qHTS assay for identifying genotoxic compounds that show differential cytotoxicity against isogenic chicken DT40 cell lines with known DNA damage response pathways - Rad54/Ku70 mutant cell line (AID 743015). Note: nearly all actives have a fitted effect of over 60% in size. Note: potency is the fitted concentration of half-maximal effect.
Test [5] in a line: qHTS assay to identify small molecule antagonists of the androgen receptor (AR) signaling pathway - cell viability counter screen (AID 743033; note: nearly all actives have a fitted effect of over 45% in size; note: potency is the fitted concentration of half-maximal effect).
Test [6] can be described thus: qHTS assay to identify small molecule antagonists of the androgen receptor (AR) signaling pathway using the MDA cell line - cell viability counter screen (AID 743041; note: nearly all actives have a fitted effect of over 45% in size). In short, it runs like this:
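Same-well cytotoxicity was assessed by CellTiter-Fluor in MDA-kb2 AR-luc cells after 16 h of compound treatment under R1881 agonism.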

Test [7] can be described thus: qHTS assay to identify small molecule antagonists of the thyroid receptor (TR) signaling pathway - cell viability counter screen (AID 743064). Note: nearly all actives have a fitted effect of over 50% in size. Note: potency is the fitted concentration of half-maximal effect. The gist of the method: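 Fluorescence from CellTiter-Fluor, added after 23.5 h exposure at 37 °C, reported viability of GH3.TRE-Luc cells co-treated with compound and 1 nM T3. Measured in the same wells as the luciferase TR readout.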

The nature of test [8]: qHTS assay to identify small molecule antagonists of the thyroid receptor (TR) signaling pathway (AID 743065). Note: nearly all actives have a fitted effect of over 55% in size. Note: potency is the fitted concentration of half-maximal effect. The gist of the method:
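GH3.TRE-Luc rat pituitary cells (two TREs driving luciferase) were dosed with compound, then stimulated with 1 nM T3 (final) for 23.5 h at 37 C. ONE-Glo luminescence was the read-out, with CellTiter-Fluor fluorescence as the cytotoxicity counter-screen.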

Test [9] relates to thyroid hormone receptor (rat, GH3 cells). Briefly: qHTS assay to identify small molecule agonists of the thyroid receptor (TR) signaling pathway (AID 743066; calls by dose curve).
The target of test [10] is Estrogen receptor (Homo sapiens) (UniProt P03372). The test is described as follows: qHTS assay to identify small molecule antagonists of the estrogen receptor alpha (ER-alpha) signaling pathway (AID 743069; active = well fitted curve in the direction sought with a large enough effect in the signal ratio in the repeat runs, not every such curve was filed as active; the % refers to the signal ratio). In short, it runs like this: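 Reporter cells (ER-alpha-bla, HEK293 background) are conditioned overnight in stripped-serum medium (2% charcoal-stripped FBS). Compound and 17beta-estradiol exposure runs 18 hr at 37C, 5% CO2.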
Estrogen receptor (Homo sapiens), sequence (P03372 whole entry, looked up): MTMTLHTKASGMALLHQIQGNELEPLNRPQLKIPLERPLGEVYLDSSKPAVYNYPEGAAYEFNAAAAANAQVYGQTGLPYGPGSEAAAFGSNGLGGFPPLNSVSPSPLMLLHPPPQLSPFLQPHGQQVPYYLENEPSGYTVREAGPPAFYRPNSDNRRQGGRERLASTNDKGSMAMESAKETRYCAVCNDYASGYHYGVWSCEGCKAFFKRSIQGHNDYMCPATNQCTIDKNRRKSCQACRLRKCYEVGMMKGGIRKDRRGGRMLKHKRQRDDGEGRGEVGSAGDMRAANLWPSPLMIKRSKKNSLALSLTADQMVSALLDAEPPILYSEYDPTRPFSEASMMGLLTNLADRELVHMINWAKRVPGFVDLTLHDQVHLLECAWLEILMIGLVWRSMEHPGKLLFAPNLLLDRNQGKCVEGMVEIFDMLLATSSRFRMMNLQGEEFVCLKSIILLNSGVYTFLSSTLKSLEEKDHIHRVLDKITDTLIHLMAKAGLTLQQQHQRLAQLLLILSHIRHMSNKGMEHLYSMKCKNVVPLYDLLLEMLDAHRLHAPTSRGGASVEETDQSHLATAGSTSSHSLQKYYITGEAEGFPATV

Test [11] in a line: qHTS assay to identify small molecule antagonists of the estrogen receptor alpha (ER-alpha) signaling pathway - cell viability counter screen (AID 743074; calls by dose curve;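 note: HEK293 cells carrying ER-alpha-UAS-bla reporter stimulated with 17beta-estradiol; nearly all actives have a fitted effect of over 45% in size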; note: potency is the fitted concentration of half-maximal effect).
The target of test [12] is Estrogen receptor (Homo sapiens) (UniProt P03372). The test is described as follows: qHTS assay to identify small molecule agonists of the estrogen receptor alpha (ER-alpha) signaling pathway (AID 743075; calls by dose curve;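 note: HEK293 GripTite cells with ER-alpha and UAS-driven beta-lactamase reporter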; note: potency is the fitted concentration of half-maximal effect).
Test [13] shares this target. The test is described as follows: qHTS assay to identify small molecule agonists of the estrogen receptor alpha (ER-alpha) signaling pathway using the BG1 cell line (AID 743079). Note: nearly all actives have a fitted effect of over 20% in size. Note: potency is the fitted concentration of half-maximal effect.
Test [14] is described as follows: qHTS assay to identify small molecule antagonists of the estrogen receptor alpha (ER-alpha) signaling pathway using the BG1 cell line (AID 743080; calls by dose curve;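 note: BG1 cells stimulated with 17beta-estradiol alongside compound; series mostly up to about 70 µM; nearly all actives have a fitted effect of over 25% in size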). In short, it runs like this:
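After 5 days in phenol-red-free 10% charcoal-stripped FBS medium, BG1-Luc-4E2 cells were seeded, left 24 h at 37 C, co-treated with compounds and 17beta-estradiol for 21.5 h, then assayed for viability and luciferase.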

Test [15] can be described thus: qHTS assay to identify small molecule antagonists of the estrogen receptor alpha (ER-alpha) signaling pathway using the BG1 cell line - cell viability counter screen (AID 743081).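 Note: compound given together with 17beta-estradiol as the ER stimulus; series mostly up to about 70 µM; nearly all actives have a fitted effect of over 45% in size.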
The target in the next test is Aromatase (Homo sapiens) (UniProt P11511). The test is described as follows: qHTS assay to identify aromatase inhibitors (AID 743083). Note: series mostly up to about 70 µM; nearly all actives have a fitted effect of over 55% in size.
Aromatase (Homo sapiens), sequence (P11511 whole entry, looked up): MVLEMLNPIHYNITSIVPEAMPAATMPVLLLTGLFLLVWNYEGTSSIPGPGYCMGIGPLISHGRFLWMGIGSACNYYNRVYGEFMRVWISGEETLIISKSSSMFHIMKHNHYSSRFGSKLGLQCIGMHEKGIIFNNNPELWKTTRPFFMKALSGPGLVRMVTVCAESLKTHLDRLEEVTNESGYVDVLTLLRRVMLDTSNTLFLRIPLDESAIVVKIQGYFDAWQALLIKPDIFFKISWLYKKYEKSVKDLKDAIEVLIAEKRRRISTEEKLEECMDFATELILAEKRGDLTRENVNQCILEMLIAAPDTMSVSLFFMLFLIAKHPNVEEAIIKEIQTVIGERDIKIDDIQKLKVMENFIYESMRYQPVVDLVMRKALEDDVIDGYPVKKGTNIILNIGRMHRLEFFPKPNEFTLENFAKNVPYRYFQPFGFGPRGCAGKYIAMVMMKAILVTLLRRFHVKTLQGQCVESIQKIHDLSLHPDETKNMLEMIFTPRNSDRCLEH
For test [16], the target named is Androgen receptor (Homo sapiens) (UniProt P10275). Briefly: qHTS assay to identify small molecule antagonists of the androgen receptor (AR) signaling pathway (AID 743035; active = well fitted inhibition curve with a large enough effect in the signal ratio in the repeat runs, not every such curve was filed as active; the % refers to the signal ratio). In short, it runs like this: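 Beta-lactamase FRET read (2 h RT incubation with LiveBLAzer B/G) following 16 h of compound plus R1881 treatment of AR-UAS-bla HEK293 cells, which had been pre-incubated 4 h at 37C.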
Androgen receptor (Homo sapiens), sequence (P10275 whole entry, looked up): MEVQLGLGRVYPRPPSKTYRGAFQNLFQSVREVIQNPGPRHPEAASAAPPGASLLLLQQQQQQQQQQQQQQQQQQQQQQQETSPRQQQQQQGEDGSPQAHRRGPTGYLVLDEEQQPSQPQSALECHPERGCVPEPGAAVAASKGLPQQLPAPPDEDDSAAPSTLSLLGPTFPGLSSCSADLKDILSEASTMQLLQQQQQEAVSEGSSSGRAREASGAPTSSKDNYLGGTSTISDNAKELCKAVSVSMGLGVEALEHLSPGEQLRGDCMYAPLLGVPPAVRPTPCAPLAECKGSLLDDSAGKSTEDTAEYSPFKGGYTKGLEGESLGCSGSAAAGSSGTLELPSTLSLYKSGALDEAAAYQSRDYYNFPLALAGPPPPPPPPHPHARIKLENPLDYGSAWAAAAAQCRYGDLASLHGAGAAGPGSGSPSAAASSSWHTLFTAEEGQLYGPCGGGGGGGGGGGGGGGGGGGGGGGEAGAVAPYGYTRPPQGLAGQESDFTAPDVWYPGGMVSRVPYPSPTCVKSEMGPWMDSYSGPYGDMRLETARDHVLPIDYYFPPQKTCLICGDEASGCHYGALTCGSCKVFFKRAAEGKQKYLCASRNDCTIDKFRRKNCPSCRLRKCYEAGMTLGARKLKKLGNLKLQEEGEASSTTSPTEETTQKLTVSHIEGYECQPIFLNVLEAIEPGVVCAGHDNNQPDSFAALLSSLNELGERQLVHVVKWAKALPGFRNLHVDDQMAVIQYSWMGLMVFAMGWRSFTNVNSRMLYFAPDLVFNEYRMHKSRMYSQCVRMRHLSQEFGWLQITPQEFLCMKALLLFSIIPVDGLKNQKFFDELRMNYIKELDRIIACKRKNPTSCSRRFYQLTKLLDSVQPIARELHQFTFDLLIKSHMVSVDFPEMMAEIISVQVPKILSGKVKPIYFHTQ

For test [17] the target is unchanged. The test is described as follows: qHTS assay to identify small molecule antagonists of the androgen receptor (AR) signaling pathway using the MDA cell line (AID 743042; note: nearly all actives have a fitted effect of over 55% in size). The gist of the method: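 MDA-kb2 breast carcinoma cells carrying MMTV-luciferase (AR/GR responsive) were co-treated with compounds and the agonist R1881 for 16 h at 37C. Inhibition read as ONE-Glo luminescence; CellTiter-Fluor fluorescence measured in parallel for cytotoxicity.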

For test [18] the target is unchanged. The test is described as follows: qHTS assay to identify small molecule agonists of the androgen receptor (AR) signaling pathway (AID 743036; active = well fitted activation curve with a large enough effect in the signal ratio in the repeat runs, with a control signal flat, not every such curve was filed as active; the % refers to the signal ratio). In short, it runs like this: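 Fluorescence from a beta-lactamase FRET substrate served as read-out in AR-UAS-bla GripTite HEK293 cells. Cells were treated with DMSO-dissolved compounds for 16 h at 37C, then with LiveBLAzer B/G substrate for 2 h at room temperature.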

For test [19] the target is unchanged. Briefly: qHTS assay to identify small molecule agonists of the androgen receptor (AR) signaling pathway using the MDA cell line (AID 743040; note: nearly all actives have a fitted effect of over 20% in size). The gist of the method: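 Human breast carcinoma MDA-kb2 reporter cells (MMTV-luc, AR/GR elements) were treated for 16 h at 37C in 0% CO2 following a 5 h settling period. Signal was quantified by ONE-Glo luminescence.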

“And” between values parts separate entries of the source, which are not always exact repeats. Identical values can stand only once. Inconclusive results are not listed. Some compounds were tested as several samples or in several runs, with calls that do not always agree. The source made the active and inactive calls. Unless noted, calls come from the whole dose curve; as a rule, active = well fitted curve in the direction sought with a large enough effect in the repeat runs; inconclusive = weak or mixed curves; inactive = no such curve, though single readings can be large; an effect the other way counts as inactive or inconclusive.

Turning to `NCCS(=O)(=O)O`, the Potency result in test [1], in test [2], in test [3], in test [4], in test [5] and in [6] was “inactive” throughout. For the same compound, the Potency result in test [8], in test [9], in [10], in test [11], in [12] and in [13] was “inactive” each time. Also, the Potency entry (in test [14]; in [15]; with Aromatase (Homo sapiens)) was “inactive” in each case. Besides, the Potency result in [7] was “inactive and 28.4 µM (active)”.
Regarding `CN(C)C`, the Potency entry in test [1], in test [2], in test [3], in [4], in test [5] and in [6] was “inactive” throughout. Besides, the Potency entry in test [7], in [8], in [9], in test [10], in test [11] and in test [12] was “inactive” each time. In addition, the Potency entry (in test [13]; in [14]; in test [15]; in the test with Aromatase (Homo sapiens)) was “inactive” in each case.
With `CCC/C=C/C=O`, the Potency result in test [1], in [2], in test [3], in [4], in test [5] and in test [16] was “inactive” in each case. In addition, the Potency entry in test [17], in test [7], in test [8], in test [9], in test [10] and in test [11] was “inactive” each time. Further, the Potency result (in test [12]; in test [13]; in test [14]; in [15]; in the test with Aromatase (Homo sapiens)) was “inactive” throughout.
As to `c1ccc2cc3ccccc3cc2c1`, the Potency entry in test [1], in test [2], in test [3], in [4], in [5] and in test [6] was “inactive” throughout. Further, the Potency entry in test [7], in [8], in test [9], in [11], in test [12] and in test [15] was “inactive” throughout. The Potency entry with Aromatase (Homo sapiens) is “inactive”.
In the case of `COc1cc([C@H]2Oc3cc([C@H]4Oc5cc(O)cc(O)c5C(=O)[C@@H]4O)ccc3O[C@@H]2CO)ccc1O`, the Potency entry in test [1], in test [2], in test [3], in [5], in [6] and in test [7] was “inactive” each time. In addition, the Potency entry in test [8], in test [9], in test [11], in test [12], in [13] and in [14] was “inactive” throughout. Further, the Potency result (in test [15]; in the test with Aromatase (Homo sapiens)) was “inactive” each time. In addition, the Potency in [4] is 29.8 µM (active) and 48.4 µM (active).
On to `[O-]/[N+](=N\O)c1ccccc1`, for which the Potency entry in [1], in test [2], in test [3], in test [4], in test [5] and in [6] was “inactive” in each case. The Potency result (in test [7]; in test [8]; in test [9]; in test [10]; in test [15]; with Aromatase (Homo sapiens)) was “inactive” in each case. The Potency entry in [12] was “inactive and 55 µM [activator] (active)”; in [13], 61.1 µM (active).
Consider `CC(=O)O[C@]1(C(C)=O)CC[C@H]2[C@@H]3C=C(Cl)C4=CC(=O)CC[C@]4(C)[C@H]3CC[C@@]21C`, for which the Potency result in test [1], in test [5], in [6], in [7], in [9] and in [11] was “inactive” each time. Moreover, the Potency result (in test [12]; in [15]; with Aromatase (Homo sapiens)) was “inactive” throughout. The Potency in test [2] was 10.6 µM (active) and 27.3 µM (active); in [3], 11.9 µM (active); in [4], 18.8 µM (active); in test [8] it was 26.6 µM (active) and 54.4 µM (active).
Turning to `Brc1nc2ccccc2s1`, the Potency entry in test [1], in test [2], in test [3], in test [4], in test [5] and in test [6] was “inactive” each time. The Potency result in [7], in test [8], in [9], in test [10], in [12] and in test [13] was “inactive” in each case. The Potency entry (in test [14]; in test [15]; with Aromatase (Homo sapiens)) was “inactive” each time.
In the case of `CC(=O)Nc1ccc2c(c1)Cc1cc(NC(C)=O)ccc1-2`, the Potency entry in test [1], in test [2], in test [3], in test [4], in test [5] and in [6] was “inactive” in each case. Also, the Potency entry in [7], in [8], in [9], in test [10], in [11] and in test [12] was “inactive” in each case. For the same compound, the Potency entry (in test [15]; with Aromatase (Homo sapiens)) was “inactive” throughout. In addition, the Potency in test [13] is 9.66 µM (active) and 864 nM (active).
For `CC[C@]12CCCN3CCc4c(n(c5ccccc45)[C@@](O)(C(=O)OC)C1)[C@@H]32`, the Potency result in test [1], in test [2], in test [3], in test [4], in [5] and in test [16] was “inactive” in each case. For the same compound, the Potency entry in test [19], in test [6], in test [17], in test [7], in test [9] and in [11] was “inactive” in each case. Besides, the Potency entry (in [15]; with Aromatase (Homo sapiens)) was “inactive” throughout. The call in test [18] was inactive.
Regarding `c1ccc2c(c1)[nH]c1ccccc12`, the Potency entry in [1], in test [2], in test [3], in test [4], in test [5] and in [16] was “inactive” throughout. Besides, the Potency result in [19], in [17], in [7], in test [8], in test [9] and in test [10] was “inactive” each time. Moreover, the Potency result (in [11]; in test [12]; in test [13]; in [14]; in [15]; with Aromatase (Homo sapiens)) was “inactive” each time. In addition, the compound was called inactive in [18].
In the case of `CC(C)(C)c1cccc(C(C)(C)C)c1O`, the Potency result in test [1], in test [2], in [3], in [4], in test [5] and in test [6] was “inactive” each time. Besides, the Potency entry in test [7], in test [8], in [9], in test [10], in [11] and in test [12] was “inactive” each time. Moreover, the Potency result (in test [13]; in [14]; in [15]; in the test with Aromatase (Homo sapiens)) was “inactive” in each case.
For `CN(Cc1cnc2nc(N)nc(N)c2n1)c1ccc(C(=O)N[C@@H](CCC(=O)O)C(=O)O)cc1`, the Potency entry in test [1], in [19], in test [17], in [9], in test [12] and in test [13] was “inactive” each time. Moreover, the Potency result (in test [15]; with Aromatase (Homo sapiens)) was “inactive” in each case. In addition, the Potency in test [2] was 9.4 nM (active) and 1.7 nM (active); in test [3] it was 11.9 nM (active) and 1.7 nM (active); in test [4], 13.3 nM (active) and 1.7 nM (active); in [5], 0.0756 µM (active); in test [8], 335 nM (active) and 54.5 nM (active); in [11], 0.239 µM (active). Moreover, in test [18], the outcome was inactive.
Take `COC(=O)c1ccc(C)cc1`: the Potency result in test [1], in [2], in test [3], in test [4], in [5] and in test [6] was “inactive” throughout. For the same compound, the Potency entry in [7], in test [8], in [9], in test [10], in test [11] and in test [12] was “inactive” each time. For the same compound, the Potency result (in test [13]; in test [14]; in test [15]; with Aromatase (Homo sapiens)) was “inactive” throughout.
